Data taken from PubChem BioAssay AID777 (Sanford-Burnham Center for Chemical Genomics, 2007).
Screen size: about 96,000 compounds; about 19,000 (20%) were called active.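 The calls were made as follows: active = blocking of liver enzyme CYP2C9 beyond about 50% at 5 µM (limit read from the data); inactive = the rest.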 A selection follows.

These molecules were tested against Cytochrome P450 2C9 (Homo sapiens) (UniProt P11712) (assay: blockers of cytochrome P450 2C9 activity – biochemical, luminescence, ADME assay, primary screen (AID 777)). Details: CYP2C9 Supersomes, luciferin-H conversion, at 5 µM, hits give high values.
Cytochrome P450 2C9 (Homo sapiens), sequence (P11712 whole entry, looked up): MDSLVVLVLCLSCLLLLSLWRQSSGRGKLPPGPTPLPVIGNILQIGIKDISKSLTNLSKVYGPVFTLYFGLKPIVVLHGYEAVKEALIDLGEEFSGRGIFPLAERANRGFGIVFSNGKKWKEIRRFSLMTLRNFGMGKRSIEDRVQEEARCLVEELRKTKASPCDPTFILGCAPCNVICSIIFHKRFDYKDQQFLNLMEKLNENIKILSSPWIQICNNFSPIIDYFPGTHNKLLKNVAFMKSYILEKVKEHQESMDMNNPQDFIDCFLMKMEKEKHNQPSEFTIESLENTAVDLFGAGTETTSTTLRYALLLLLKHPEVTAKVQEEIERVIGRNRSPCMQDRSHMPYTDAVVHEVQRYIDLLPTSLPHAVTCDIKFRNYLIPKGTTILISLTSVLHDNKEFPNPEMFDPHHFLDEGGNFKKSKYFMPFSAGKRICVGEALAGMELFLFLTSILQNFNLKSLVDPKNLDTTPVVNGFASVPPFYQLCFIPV

inhibition, inactive:
CCOC(=O)N1CCN(C(=O)C2CC(c3ccc(F)cc3)=NO2)CC1 (stereo unspecified) 8.8%
COC(=O)C1=C(N)Oc2cc(C)oc(=O)c2C1c1cccnc1 (stereo unspecified) 37.9%
O=C(O)/C=C/C(=O)Nc1ccc(F)cc1F 3.9%
COc1cccc(-n2c(SCC(=O)NC3CCCCC3)nc3n[nH]c(C)c3c2=N)c1 19.4%
O=C(C1CCN(S(=O)(=O)c2cccs2)CC1)N1CCCCCC1 34.9%
O=C(C1CCCO1)N(Cc1ccccc1)c1ccccc1 (stereo unspecified) -4%
N#CC(C(N)=O)=C1CCC2(CC1)OCCCCO2 -39.1%
COc1cccc(-c2cnc(OC(C)(C)C)nc2OC(C)(C)C)c1 6.8%
CCOC(=O)C1=C(c2ccccc2)N=C2SCC(=O)N2C1c1ccc(O)c(OC)c1 (stereo unspecified) 33.1%
COC(=O)c1ccc(NC(=O)c2ccco2)cc1 24%
Cn1c(CO)cnc1SCc1ccccc1 3.4%
COc1ccc(C)cc1N(C)C(=O)c1coc(=O)c2ccccc12 33.1%
CC(=O)N1CCCc2cc(S(=O)(=O)CCC(=O)N3CCN(c4ccccc4)CC3)ccc21 -45.2%
O=C(CSc1nc(-c2ccco2)cc(C(F)(F)F)n1)N1CCc2ccccc2C1 45.8%
COc1ccc(-c2csc3nc(-c4ccccc4F)oc(=O)c23)cc1OC -1.8%
CN1C2CCC1/C(=C\c1ccccc1Cl)C(=O)/C2=C\c1ccccc1Cl -79.2%
O=C(/C=C/c1ccc(Cl)cc1Cl)NCc1ccco1 -2.5%
CSCCC(NC(N)=O)C(=O)N(C)CC(=O)Nc1ccc(C)cc1 (stereo unspecified) -21.5%
CC1CCCCC1NC(=O)CSc1nnc(N)s1 (stereo unspecified) -16.3%
O=C(NCC1CCCO1)c1ccc2ccccc2n1 (stereo unspecified) -36.5%
COc1ccccc1NC(=O)c1ccc(C)s1 -248%
CCOC(=O)C1=C(CN2CCc3ccccc32)NC(=O)NC1c1cccc([N+](=O)[O-])c1 (stereo unspecified) 25.1%
CCCC1NC(=O)NC(C)=C1C(=O)OCC (stereo unspecified) 39.8%
COC(=O)Nc1ncc(CN2C(=O)c3ccccc3C2=O)s1 -12%
CC1CCCN(C(=O)Cn2c(=O)oc3ccccc32)C1 (stereo unspecified) 7.8%
C=CCNC(=O)c1cc2nc(C3CC3)cc(C(F)F)n2n1 40%
O=C(Cn1c(=O)sc2ccccc21)Nc1ccc2c(c1)OCCO2 7%
CCOC(=O)c1c(NC(=S)Nc2ccccc2)sc2c1CCN(C)C2 24.5%
O=C(CN1CCN(CC(=O)Nc2ccc3c(c2)OCO3)CC1)Nc1ccc(F)cc1 33.1%
CCOC(=O)c1cnc(SCc2nc(N)nc(Nc3ccc(OC)cc3)n2)nc1N 40.5%
Cc1c(CN2CCC(C)CC2)c(=O)n(-c2ccccc2)n1C -8%
CCN1CCCC1CNc1ncnc2c1[nH]c1ccc(F)cc12 (stereo unspecified) 2.6%
Cc1cccc(C(=O)NCCCN2CCCC2=O)c1 -4%
O=C(NCCCN1CCCCC1)c1ccc2c(c1)NC(=O)C(N1CCOCC1)S2 (stereo unspecified) -7.1%
CC1CN(c2cc(=O)n(-c3cccc(Br)c3)c(=O)[nH]2)CC(C)O1 (stereo unspecified) -3.4%
N#CCSc1nc2c(c(=O)n1Cc1ccccc1)C1(CCCC1)Cc1ccccc1-2 36.9%
CCOC(=O)C1CCN(C(=O)COc2cc(C)c(Br)c(C)c2)CC1 15.8%
CCC(=O)c1cc2c(cc1NC(=O)c1cccs1)OCCO2 -7%
CCOCC(=O)Nc1cc(OC)c(Cl)cc1OC 13.3%
CCC1(CC)NC(=O)N(CC(=O)OCC(=O)Nc2ccc(C(F)(F)F)cc2)C1=O -10.3%
COc1cc2[nH]c(=S)n(Cc3ccc(C)o3)c(=O)c2cc1OC -0.8%
O=S(=O)(N1CCOCC1)N1CCN(c2ccccc2F)CC1 17.2%
COc1ccc(NC(=O)Cn2c(=O)n(Cc3ccco3)c(=O)c3ccccc32)cc1 17.1%
N#C/C(=C1\CCCN1)c1nc(-c2ccccc2)cs1 40.4%
Cn1c(=O)cc(OCCCC(=O)N2CCN(Cc3ccc4c(c3)OCO4)CC2)c2ccccc21 9.3%
COc1ccc(C(=S)Nc2ccccc2)cc1 15%
C/C(=N/NC(=O)c1cc(Cl)ccc1O)C12CC3CC(CC(C3)C1)C2 24.2%
CC1CCCCN1S(=O)(=O)c1ccc(C(=O)Nc2nnc(-c3cccs3)o2)cc1 (stereo unspecified) 7.8%
O=c1cc(O)nc(SCc2ccccc2Cl)[nH]1 37%
CCCCCCC(=O)Nc1nc(C)c(-c2csc(Nc3cccc(OC)c3)n2)s1 19.4%
O=C(CCl)NNc1cccc(Cl)n1 10.1%
Cc1nc(N2CCCC2C(=O)O)c2oc3ccccc3c2n1 (stereo unspecified) -6.6%
CC(C)C(=O)Nc1c(C(=O)c2ccc(F)cc2)oc2ccccc12 -0.2%
Cc1occc1C(=O)N1CCCc2ccccc21 -1.8%
O=C(Nc1ccc2c(c1)OCCO2)c1ccncc1 46.2%
Clc1ccccc1CSc1nnc(-c2ccco2)c(-c2ccco2)n1 38.8%
CC(OC(=O)CN1C(=O)C2CCCCC2C1=O)C(=O)Nc1ncc(Cl)cc1Cl (stereo unspecified) -1.7%
COC(=O)c1c(CCl)noc1C(=O)NC(C)C -0.5%
O=C(c1cc(-c2cccs2)on1)N1CCCCC1 -21.4%
Cc1cc(Cl)c(S(=O)(=O)NCC2CCCO2)cc1OCC(N)=O (stereo unspecified) -10.7%
CCCCn1nc(C(=O)N2CCc3ccccc32)c2ccccc2c1=O 41%
Cc1nn2c3ccccc3nc2n(C)c1=O -5.7%
O=C(CSc1nnc(-c2ccoc2)o1)N1CCOCC1 -12.9%
CC(C)Cc1oc(C(=O)O)cc1CN -3.5%
CCOC1CCCCC1NS(=O)(=O)c1ccc(Cl)cc1 (stereo unspecified) 5.6%
C=C(C)COc1ccc(-c2n[nH]c(C)c2-c2ccccc2)c(O)c1 26.2%
CN(C)/C=C1/Nc2ccccc2C1=O -8.2%
CS(=O)(=O)NCc1ccc(C(=O)NCc2ccccc2)cc1 -6.7%
CCN(CC)S(=O)(=O)c1cc(C(=O)Nc2ccccn2)ccc1C 38.8%
CN=C1SC(CC(=O)Nc2ccc(C(=O)O)cc2)C(=O)N1C (stereo unspecified) 8.3%
COc1ccc(CN2CCCCC2C)cc1OC (stereo unspecified) -9.7%
CN(C)CCCn1c(N)c(C#N)c2nc(C#N)c(C#N)nc21 -11.9%
COc1ccccc1-c1cc(C(=O)NCCCn2ccnc2)no1 -25.8%
CCOc1cc(N2CCOCC2)c(OCC)cc1NC(=O)COc1cccc2cccnc12 0%
COc1ccccc1Cn1c(=S)[nH]c2cc(C(=O)N3CCN(C)CC3)ccc2c1=O -2.6%
CC(=O)Nc1ccc(S(=O)(=O)N2CCCC2C(=O)O)cc1 (stereo unspecified) -11.7%
Cc1nc(CNS(=O)(=O)c2cccnc2)cs1 8.8%
O=C(Nc1ccc(Cl)c(Cl)c1)N1CC=C(c2ccccc2)CC1 46.1%
COc1ccc(-c2cc3n(n2)CCc2nc4ccccc4n2-3)cc1 -8.6%
CCOC(=O)c1nnn(-c2nonc2OC)c1-c1ccccc1 26.7%
Cc1ccc(-c2nnc(-n3nnc4ccccc43)c3ccccc23)cc1 8.4%
Cc1ccc(-n2nc3ccc(NC(=O)/C=C/c4ccco4)cc3n2)cc1C 34.5%

inhibition, active:
CCOc1ccc(Nc2nc(Cc3nnc(SCC(=O)c4ccc(C)cc4)o3)cs2)cc1 83.7%
Cc1ccc(C2(C(F)(F)F)N=C3Sc4cc(C)cc(C)c4N3C(=O)N2)cc1 (stereo unspecified) 65.5%
CCN(CCCNC(=O)C1CCN(S(=O)(=O)c2cnc[nH]2)CC1)c1ccccc1 81.8%
O=C(O)CSc1nccn1-c1cccc(Cl)c1 57.5%
O=C(c1cccs1)N1CCC(c2nc3ccccc3s2)CC1 60.9%
CN(Cc1ccccc1)c1nc2c(c(=O)[nH]c(=O)n2C)n1CCSc1nc2ccccc2[nH]1 67.2%
N#Cc1c(/N=C/N2CCCC2)oc(-c2ccccc2)c1-c1ccccc1 79.9%
CCOC(=O)c1nnn(CC(=O)Nc2cccc(F)c2)c1C(=O)OCC 60.3%
O=C(c1ccc(CN2CCOCC2)cc1)N1CCN(c2ccccc2F)CC1 51.8%
CCOc1ccc(NCCC(=O)c2ccc3c(c2)OCO3)cc1 63.8%
O=C(Nc1ccc2c(c1)OCCO2)c1ccc(Cl)c(S(=O)(=O)N2CCCCC2)c1 97.2%
N/C(=N\c1nc2ccccc2o1)NC(=O)C(Cc1ccccc1)N1C(=O)c2ccccc2C1=O (stereo unspecified) 89.2%
CCN(CC)S(=O)(=O)c1ccc(N(C)Cc2ccc(C(F)(F)F)cc2)nc1 80.4%
O=C(CCc1ccc(S(=O)(=O)NC2CCCCC2)cc1)NCc1ccccc1 86.2%
Cn1nc(C(F)(F)F)c(C(=O)Nc2cccc(C(F)(F)F)c2)c1SCc1ccc(Cl)cc1 97.5%
CCOC(=O)C1CCN(C(=O)c2oc3ccc(S(=O)(=O)N4CCCCCC4)cc3c2C)CC1 53.6%
COc1ccc(C(=O)Nc2ccccc2C(=O)N/N=C/c2ccc(O)c(OC)c2)cc1 73.4%
O=C(Cn1cncn1)N/N=C/c1c2ccccc2cc2ccccc12 63.7%
c1ccc(Nc2nc(N3CCOCC3)c3ccccc3n2)cc1 56.9%
